Screens from PubChem BioAssay.
Epigenetic mod: qHTS Assay for Epigenetic Modulators; Potency, µM (titrated, usually from 46.1 µM), without a hit: at the highest dose GFP derepression (activation); 68,000 compounds, 0.09% hits; mouse C127i GFP locus derepression, cytometry, 30 h; AID 597, 2007; further: % of control where 0% means no effect
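Locus derepression in mouse mammary C127i cells whose integrated CMV-GFP reporter is normally silent; GFP expression after 30 h compound treatment was quantified by counting fluorescent cells.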
HEK293 cAMP ctrl: qHTS Assay for Agonists of the Thyroid Stimulating Hormone Receptor: Activators of Intracellular cAMP Concentrations in Parental HEK 293 | parental HEK293 CNG cAMP sensor, membrane potential fluorescence | Potency, µM (highest dose often 57.1 µM), for the others: at the highest dose activation, hits mostly activators | 73,000 compounds, 2.5% hits; further: potency means the concentration at half of the fitted maximal effect; % of control where 0% means no effect; nearly all actives have a fitted effect of over 55% in size
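Parental HEK 293 cells stably expressing a cAMP-gated CNG channel were loaded with membrane potential dye containing 100 uM RO 20-1724 for 60 min. Compound added for 30 min; depolarization read as fluorescence intensity at 590 nm.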
TSHR ag: qHTS Assay for Agonists of the Thyroid Stimulating Hormone Receptor | Potency, µM (series often up to 57.1 µM), for the others: top-dose activation, most hits filed as activators | AID 926, 2007 | Thyrotropin receptor (Homo sapiens), P16473 | HEK293-CNG-TSHR cells (CNG channel as cAMP sensor), membrane potential dye, cAMP | 73,000 compounds, 0.48% hits; active means well fitted activation curve with a large enough effect in the main read-out, with a control signal flat, not every such curve was filed as active; inconclusive means small, poorly fitted or top-dose-only effect, or a change in a side signal; inactive means no such curve, though single readings can be large or run the other way; % of control where 0% means no effect;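 further: the control signal comes from parental cells without the receptor; potency means the concentration at half of the fitted maximal effect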
Target sequence (P16473 whole entry, looked up): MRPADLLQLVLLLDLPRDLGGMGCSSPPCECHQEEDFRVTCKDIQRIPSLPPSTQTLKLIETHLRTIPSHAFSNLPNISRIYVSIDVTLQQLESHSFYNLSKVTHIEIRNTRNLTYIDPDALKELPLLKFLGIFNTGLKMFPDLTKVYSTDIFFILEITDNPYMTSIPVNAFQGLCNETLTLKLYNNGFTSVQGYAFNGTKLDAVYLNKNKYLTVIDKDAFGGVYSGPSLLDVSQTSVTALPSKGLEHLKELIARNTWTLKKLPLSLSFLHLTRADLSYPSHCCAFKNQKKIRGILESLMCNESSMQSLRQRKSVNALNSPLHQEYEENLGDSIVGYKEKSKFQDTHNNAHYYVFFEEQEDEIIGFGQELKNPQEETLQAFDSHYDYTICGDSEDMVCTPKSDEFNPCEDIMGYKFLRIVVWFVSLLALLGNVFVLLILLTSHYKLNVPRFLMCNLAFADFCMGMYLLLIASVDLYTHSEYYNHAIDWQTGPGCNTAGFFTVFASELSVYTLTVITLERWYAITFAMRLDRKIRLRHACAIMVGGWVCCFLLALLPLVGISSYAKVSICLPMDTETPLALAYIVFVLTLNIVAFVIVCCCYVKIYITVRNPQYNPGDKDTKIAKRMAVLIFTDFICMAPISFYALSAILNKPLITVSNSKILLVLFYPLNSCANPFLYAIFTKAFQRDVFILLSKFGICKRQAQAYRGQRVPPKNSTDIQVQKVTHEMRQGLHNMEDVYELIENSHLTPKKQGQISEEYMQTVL
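cAMP rise detected as CNG-channel membrane depolarization by fluorescent dye (emission 590 nm), 30 min after compound, following 60 min dye loading containing 100 uM RO 20-1724 at room temperature. Cells: TSHR/CNG HEK 293, with parental CNG HEK 293 as control.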
Ub-GFP proteasome: Ubiquitin-GFP Assay | Ubiquitin-GFP reporter cells, proteasome inhibition, GFP fluorescence; response scale: untreated = 0%, 10 µM MG-132 = 100% | Potency, µM (titrated, usually from 45.9 µM), for the others: at the top dose activation (GFP accumulation), hits mostly activators | 67,000 tested, under 10 active; active means well fitted activation curve with a large enough effect, not every such curve was filed as active; inconclusive means small, poorly fitted or top-dose-only effect, or another doubt; inactive means no such curve, though single readings can be large or run the other way; further: potency means the concentration at half of the fitted maximal effect
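U2OS Ub(G76V)-GFP reporter; O/N plating, 0.5% FBS; cpd 46 uM–2.9 nM, 4 h, 37 °C; GFP+ cell count, 488/515 nm; norm. to basal vs 10 uM MG-132; CRC fit.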
HBB splicing: qHTS Assay for Modulators of Hemoglobin Beta Chain Splicing; HBB splicing reporter cell assay, activation; EGFP reporter with mutant IVS2-654 intron; response scale: normalised to 500 nM splice-correcting PNA; 65,000 compounds, 0.06% hits; AID 925, 2007; Potency, µM (highest dose often 46.1 µM), for inactives: at the highest dose activation, usual class: activators; further: potency means the concentration at half of the fitted maximal effect; 0% is about no effect
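HeLa cells stably expressing EGFP interrupted by mutant beta-globin intron 2 (IVS2-654), 500/well in 2% FCS. Treated with compound for 2 days at 37C. Splicing correction scored as total well GFP intensity (488 nm excitation, 500-520 nm emission); 500 nM antisense PNA served as control.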
HEK293 cAMP cnt: Confirmation Concentration-Response Assay for Agonists of the Thyroid Stimulating Hormone Receptor: Activators of Intracellular cAMP Concentrations in Parental HEK 293 | parental HEK293 CNG biosensor, cAMP membrane potential fluorescence | AID 953, 2007 | 150 tested, under 10 active | shares compounds with TSHR ag | activity change, negative = inhibition, % at 32.9 µM
* marks the source's active call; other numbers are inactive results; ? = inconclusive; nt = no result given; [ ] = another dose, or the depositor's remark. Rows were chosen to be rich in hits. Some 3% of all compounds tested hit in one or more screens of this group. Unless noted, the call rests on the fitted dose curve; in most records, active means well fitted curve in the direction sought with a large enough effect; inconclusive means small, poorly fitted or top-dose-only effect, or another doubt; inactive means no such curve, though single readings can be large; an effect the other way counts as inactive or inconclusive.

SMILES	Epigenetic mod	HEK293 cAMP ctrl	TSHR ag	Ub-GFP proteasome	HBB splicing	others
CNc1ccc2oc(C[C@@H]3O[C@@]4(CC[C@H]3C)O[C@@H]([C@@H](C)C(=O)c3ccc[nH]3)[C@@H](C)C[C@H]4C)nc2c1C(=O)O	-1.1%	12.2%	16.4%	-1.8%	-0.2%
Cc1noc(C)c1C(=O)N1CCC2(CCCN(CC(C)C)C2)CC1	2.5%[9.22 µM]	15.8µM*	?	4.0%	3.9%
C=CCOC(=O)COc1cc(C)cc2oc(=O)c3c(c12)CCC3	7.5%	5.01µM*	?	-5.7%	7.7%
c1cc(N2CCCC3(CCNCC3)C2)ccn1	0.0%[9.22 µM]	2.51µM*	?	-3.3%	5.7%
CCCN(CCC)[C@@H]1CCc2c(OC)cccc2[C@@H]1C	-0.4%	31.6µM*	?	1.6%	nt
O=C(c1ccco1)N1CCN(Cc2ccccc2C(F)(F)F)CC1	-3.8%	3.98µM*	?	-2.8%[9.17 µM]	-1.4%[0.0738 µM]
c1ccc(/N=C2\N=C(Nc3ccccn3)c3ccccc32)nc1	12.6µM*	18.6%	7.94µM*	-2.0%	-0.4%[57.5 µM]
CCn1c(C)c(C(=O)O)c2cc(OC)ccc21	0.0%	-7.4%	-0.2%	-5.9%	0.9%[57.5 µM]	HEK293 cAMP cnt=6.2[25.6 µM]
N#CC(C#N)=NNc1cccc(Cl)c1	nt	0.631µM*	?	nt	-0.4%
COC1=C[C@H]2[C@@H]3Cc4ccc(OC)c(O)c4[C@@]2(CCN3C)CC1=O	-2.4%[9.22 µM]	1.4%	11.1%	-2.6%	nt
O=S(=O)(NCCO)c1cc[c]([Sb](=[O])([OH])[OH])cc1	3.4%[9.22 µM]	-6.8%[11.4 µM]	4.7%[11.4 µM]	-5.0%[9.17 µM]	7.2%[9.22 µM]
CCCN1CCC[C@H](c2cccc(C#N)c2)C1	1.1%	?	?	-1.3%	0.2%
CCCCOC(=O)COc1cc(C)cc2oc(=O)c3c(c12)CCC3	5.0%	8.8%	0.5%	3.4%	-6.0%
O=C(Nc1ccccn1)NC12CC3CC(CC(C3)C1)C2	-1.2%	26.5%	20µM*	-2.2%	nt	HEK293 cAMP cnt=-8.7
CN(c1ccccc1)S(=O)(=O)c1cccc(C(=O)N2CCN(c3ccccn3)CC2)c1	1.9%	15.8µM*	?	-1.4%	0.0%[57.5 µM]
O=c1ccc2cc(O[C@@H]3O[C@@H](CO)[C@@H](O)[C@@H](O)[C@H]3O)c(O)cc2o1	4.6%[9.22 µM]	-0.5%	-0.7%	10.6%	nt
CN1[C@@H]2CC[C@H]1CC(O[C@@H](c1ccccc1)c1ccc(Cl)cc1)C2 (some centres not stated)	0.0%	39.8µM*	?	-2.6%	0.8%
NC(N)=Nc1ccc2[nH]c3c(c2c1)C[C@]1(O)[C@@H]2Cc4ccc(O)c5c4[C@]1(CCN2CC1CC1)[C@H]3O5	-0.1%	0.0158µM*	?	1.6%	3.0%
COc1ccc2c(c1)[C@]13CCCC[C@@H]1[C@H](C2)NCC3	-1.1%	?	?	6.2%	3.7%
COc1ccc(C2=NCC(=O)N(CC(=O)NCc3ccco3)c3sc4c(c32)CCCC4)cc1	-1.3%	18.8%	15.8µM*	-1.7%	-5.7%
OC[C@H]1CCCN2CCCC[C@@H]12	-6.8%[9.22 µM]	-2.3%	-1.3%	2.5%	nt
O=C(O)[C@@H](O)[C@@H](O)[C@@H]1[O][Sb][O][C@@H]1CO	0.0%[9.22 µM]	-5.3%[11.4 µM]	nt	-4.6%[9.17 µM]	-2.1%[9.22 µM]
CC[C@H]1CN2CC[C@@H]1C[C@@H]2[C@H](O)c1ccnc2ccccc12	-0.1%[9.22 µM]	0.1%	1.1%	1.8%	nt
c1ccc(N2CC3(CCNCC3)C2)cc1	0.0%[9.22 µM]	10µM*	?	-8.0%	2.5%
CN1[C@@H]2CC[C@H]1CC(OC1c3ccccc3CCc3ccccc31)C2 (some centres not stated)	2.9%[20.6 µM]	12.6%[25.6 µM]	18.3%[25.6 µM]	1.4%[20.5 µM]	-3.1%[20.6 µM]
SMILES	Epigenetic mod	HEK293 cAMP ctrl	TSHR ag	Ub-GFP proteasome	HBB splicing	others
Cc1[nH]nc2c1C1(CCC3(CC1)OCCO3)C(C#N)=C(N)O2	-2.1%	1.2%	10µM*	0.0%	0.6%
CC(C)(C)c1cc(C=C(C#N)C#N)cc(C(C)(C)C)c1O	-1.1%	0.794µM*	?	-4.6%	-1.2%
CCOC(=O)c1c(C)n(COCCO)c2ccc(O)cc12	?	-2.6%	-0.9%	2.9%	-1.3%[1.84 µM]
CSc1nc2ccccc2n1C(=O)Oc1ccccc1	1.6%	25.1µM*	?	nt	0.8%[0.369 µM]
N#CC(C(=O)C12CC3CC(CC(C3)C1)C2)c1nc2ccccc2[nH]1 (configuration not stated)	0.0%	3.16µM*	?	7.0%	0.0%
Oc1cccc(Cl)c1	nt	19.9%	?	nt	-0.6%
CCC(=NCC1CCCO1)c1c(O)n(Cc2ccccc2)c(=O)[nH]c1=O (configuration not stated)	-2.2%	3.5%	0.6%	-0.9%	1.8%[57.5 µM]	HEK293 cAMP cnt=5.6[25.6 µM]
C=C1C/C(=C\C)C(=O)O[C@@H]2CCN3CC=C(COC(=O)[C@]1(C)O)[C@H]23	-9.2%[9.22 µM]	3.3%	-0.7%	-2.5%	nt
